# Data published in PubChem BioAssay (EPA / NIEHS).
# Results filed as inconclusive are left out. Activity calls are given as the source filed them. How the source made its calls, unless noted: active means hit-call score of the fitted dose curve at least 0.9, where 1 is the maximum; inactive means score below 0.9.
# Experiments:
# [1] = ATG_TAL_CIS: Attagene CIS-FACTORIAL HepG2 Assay for human TAL Basal Promoter (AID 2282966); conditions: HepG2 Attagene cis-factorial TAL promoter reporter; actives raise or lower the signal;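 further: background control endpoint measuring basal TAL promoter reporter mRNA not a specific factor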
# How it was run: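 RT-PCR plus capillary electrophoresis quantifies reporter mRNA induction in transiently transfected HepG2 cells after 24 h chemical treatment. DMSO serves as negative control and baseline for bidirectional fitting.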
# [2] = ATG_TGFb_CIS: Attagene CIS-FACTORIAL HepG2 Assay for human Transforming Growth Factor (TGF) (AID 2282967); conditions: HepG2 Attagene CIS TGFb reporter, mRNA transcription; actives raise or lower the signal
# How it was run: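 HepG2 cells transiently transfected with cis-promoter-driven multiple reporter units measure endogenous TF activity; reporter mRNA quantified at 24 h by RT-PCR, FAM labeling, HpaI digestion and capillary electrophoresis. Bidirectional fit vs DMSO.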
# [3] = ATG_VDRE_CIS: Attagene CIS-FACTORIAL HepG2 Assay for human Vitamin D Receptor Element (VDRE) (AID 2282968); conditions: HepG2 VDRE cis-reporter transcription, actives raise or lower the signal
# How it was run: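 Reporter mRNA induction, quantified by capillary electrophoresis of fluorescently labelled RT-PCR products, was read 24 h after dosing HepG2 cells carrying transiently transfected cis-regulated reporter units; gain or loss relative to DMSO.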
# [4] = molecular target: Estrogen receptor (Homo sapiens) (UniProt P03372); experiment: ATG_ERa_TRANS: Attagene TRANS-FACTORIAL HepG2 Assay for human Estrogen Receptor alpha (ERa) (AID 2282970; active means hit-call score of the fitted dose curve at least 0.9, where 1 is the maximum); conditions: HepG2 Attagene TRANS ERa GAL4 reporter, mRNA
# How it was run: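 Cells: HepG2, transiently transfected. Construct: GAL4-UAS reporter units regulated by exogenous NR-Gal4 chimeras. Time: 24 h. Detection: reporter mRNA by RT-PCR, capillary electrophoresis, fluorescence. Baseline: DMSO, upward fitting.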
# [5] = molecular target: X-box-binding protein 1 (Homo sapiens) (UniProt P17861); experiment: ATG_Xbp1_CIS: Attagene CIS-FACTORIAL HepG2 Assay for human X-box Binding Protein 1 (XBP1) (AID 2282972); conditions: HepG2 XBP1 cis-element reporter, Attagene multiplex; actives raise or lower the signal
# How it was run: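 HepG2 cells transiently transfected with cis-regulated multiple reporter transcription units; endogenous transcription factor activity measured 24 hours after chemical dosing. Reporter mRNA quantified by RT-PCR, 6-FAM primer extension, HpaI digestion and capillary electrophoresis; bidirectional fitting versus DMSO.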
# [6] = ATG_M_19_TRANS: Attagene TRANS-FACTORIAL HepG2 Assay for M19 Transcription Factor (Internal Marker) (AID 2282974; active means hit-call score of the fitted dose curve at least 0.9, where 1 is the maximum); conditions: HepG2 Attagene TRANS-FACTORIAL M19 internal marker reporter
# How it was run: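 HepG2 transiently transfected with GAL4-UAS multiplex reporter constructs, exposed 24 h; reporter RNA quantified by RT-PCR, 6-FAM labeling, HpaI digestion and capillary electrophoresis; internal background marker fitted upward versus DMSO.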
# [7] = molecular target: Glucocorticoid receptor (Homo sapiens) (UniProt P04150); experiment: ATG_GR_TRANS: Attagene TRANS-FACTORIAL HepG2 Assay for human Glucocorticoid Receptor (GR) (AID 2282978; active means hit-call score of the fitted dose curve at least 0.9, where 1 is the maximum;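 further: activators score as hits since higher reporter transcript over DMSO is fitted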); conditions: HepG2 Attagene TRANS GR reporter, mRNA transcription
# How it was run: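 HepG2 cells transiently transfected with GAL4-UAS reporter units and exogenous GR-Gal4 chimera, dosed 24 h. Reporter mRNA by RT-PCR, FAM labeling, HpaI digest and capillary electrophoresis; gain-of-signal fit versus DMSO.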
# [8] = ATG_M_06_TRANS: Attagene TRANS-FACTORIAL HepG2 Assay for M06 Transcription Factor (Internal Marker) (AID 2282983; active means hit-call score of the fitted dose curve at least 0.9, where 1 is the maximum;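 further: reporter transcript level by RT-PCR then capillary electrophoresis fluorescence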); conditions: HepG2 Attagene TRANS M06 internal marker reporter
# How it was run: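 Cells: HepG2, transient multi-reporter transfection. Exposure: 24 h. Detection: RT-PCR, 6-FAM labelling, HpaI digestion (2 h, 37 °C), capillary electrophoresis. Baseline: DMSO.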
# [9] = molecular target: Nuclear receptor subfamily 4 group A member 2 (Homo sapiens) (UniProt P43354); experiment: ATG_NURR1_TRANS: Attagene TRANS-FACTORIAL HepG2 Assay for human Nuclear Receptor Related Protein 1 (NURR1) (AID 2282985; active means hit-call score of the fitted dose curve at least 0.9, where 1 is the maximum); conditions: HepG2 Attagene TRANS reporter, mRNA readout
# How it was run: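 Transient transfection of HepG2, human liver cells, with multiple GAL4-UAS reporter transcription units. Cells dosed 24 h, RNA isolated, reverse-transcribed, PCR-amplified, FAM-labelled, HpaI-digested, sized by capillary electrophoresis. DMSO served as negative control.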
# [10] = molecular target: Transcriptional activator Myb (Homo sapiens) (UniProt P10242); experiment: ATG_Myb_CIS: Attagene CIS-FACTORIAL HepG2 Assay for human Myeloblastosis (Myb) Proto-Oncogene Transcription Factor (AID 2282986); conditions: HepG2 Attagene CIS-FACTORIAL Myb reporter transcription; actives raise or lower the signal
# How it was run: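 Transiently transfected HepG2 cells carrying a multiplexed cis-promoter reporter set report endogenous Myb activity after 24 h compound exposure. Reporter mRNA is read by RT-PCR with capillary electrophoresis of fluorescent products, fitted bidirectionally against DMSO.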
# [11] = molecular target: Nuclear respiratory factor 1 (Homo sapiens) (UniProt Q16656); experiment: ATG_NRF1_CIS: Attagene CIS-FACTORIAL HepG2 Assay for human Nuclear Respiratory Factor 1 (NRF1) Orphan Gene (AID 2282987); conditions: HepG2 NRF1 cis-element reporter, Attagene multiplex; actives raise or lower the signal
# How it was run: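 HepG2 cells transiently transfected with multiple cis-regulated reporter units, exposed 24 h. Reporter mRNAs measured by RT-PCR, fluorescent labelling, HpaI digestion and capillary electrophoresis; bidirectional fitting against DMSO.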
# [12] = molecular target: Steroid hormone receptor ERR1 (Homo sapiens) (UniProt P11474); experiment: ATG_ERRa_TRANS: Attagene TRANS-FACTORIAL HepG2 Assay for human Estrogen-Related Receptor alpha (ERRa) (AID 2282971; active means hit-call score of the fitted dose curve at least 0.9, where 1 is the maximum); conditions: HepG2 Attagene TRANS reporter, ERRa transactivation
# How it was run: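 Reporter transcripts from ERRa-Gal4 chimera activity measured in transiently transfected human HepG2 cells 24 hours after dosing, using RT-PCR with 6-FAM primer extension, HpaI digestion and capillary electrophoresis; DMSO is baseline.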
# [13] = molecular target: Bile acid receptor (Homo sapiens) (UniProt Q96RI1); experiment: ATG_FXR_TRANS: Attagene TRANS-FACTORIAL HepG2 Assay for Farnesoid X Receptor (FXR) (AID 2282979; active means hit-call score of the fitted dose curve at least 0.9, where 1 is the maximum;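 further: hits raise reporter mRNA above DMSO so AC50 marks FXR activation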); conditions: HepG2 Attagene TRANS FXR-GAL4 reporter transcription
# How it was run: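 Reporter transcripts from transfected HepG2 cells were measured 24 h after dosing, using RT-PCR with capillary electrophoresis of 6-FAM-labelled fragments. The read-out reflects activity of exogenous FXR-Gal4 chimera on GAL4-UAS units, with induction relative to DMSO.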
# [14] = molecular target: Oxysterols receptor LXR-alpha (Homo sapiens) (UniProt Q13133); experiment: ATG_LXRa_TRANS: Attagene TRANS-FACTORIAL HepG2 Assay for human Liver X Receptor alpha (LXRa) (AID 2282980; active means hit-call score of the fitted dose curve at least 0.9, where 1 is the maximum); conditions: HepG2 Attagene TRANS reporter, LXRa transactivation
# How it was run: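 Chemical-induced reporter mRNA measured by RT-PCR with fluorescent labelling and capillary electrophoresis after 24 h dosing of transiently transfected HepG2 cells expressing exogenous NR-Gal4 chimeras; increases scored against DMSO baseline.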
# [15] = ATG_M_32_TRANS: Attagene TRANS-FACTORIAL HepG2 Assay for M32 Transcription Factor (Internal Marker) (AID 2282984; active means hit-call score of the fitted dose curve at least 0.9, where 1 is the maximum;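 further: transcript level of a background control reporter unit measured by RT-PCR and capillary electrophoresis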); conditions: HepG2 Attagene TRANS M32 internal marker reporter
# How it was run: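 Measures reporter mRNA induction in human HepG2 liver cells after 24 h chemical treatment. Transcripts from transiently transfected GAL4-UAS reporter units are amplified, fluorescently labelled and sized by capillary electrophoresis; gain of signal relative to DMSO.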
# [16] = molecular target: Oxysterols receptor LXR-beta (Homo sapiens) (UniProt P55055); experiment: ATG_LXRb_TRANS: Attagene TRANS-FACTORIAL HepG2 Assay for human Liver X Receptor beta (LXRb) (AID 2282981; active means hit-call score of the fitted dose curve at least 0.9, where 1 is the maximum); conditions: HepG2 Attagene TRANS GAL4-LXRb reporter, mRNA
# How it was run: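 Transient transfection HepG2 (multiplexed RTUs, GAL4-UAS); NR-Gal4 chimera; 24 h exposure; RNA → RT-PCR → 6-FAM primer extension → HpaI → CE; increase vs DMSO.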
# [17] = molecular target: Hepatocyte nuclear factor 4-alpha (Homo sapiens) (UniProt P41235); experiment: ATG_HNF4a_TRANS: Attagene TRANS-FACTORIAL HepG2 Assay for human Hepatocyte Nuclear Factor 4 alpha (HNF4a) (AID 2282982; active means hit-call score of the fitted dose curve at least 0.9, where 1 is the maximum); conditions: HepG2 HNF4a transactivation reporter, mRNA readout
# How it was run: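 Readout is fluorescent reporter-transcript fragments resolved by capillary electrophoresis after RT-PCR from HepG2 cells dosed for 24 h. Cells carried transfected GAL4-UAS reporter constructs measuring exogenous NR-GAL4 chimera activity; DMSO served as baseline.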
# Sequence of Estrogen receptor (Homo sapiens) (P03372 whole entry, looked up, the tested form may be a part): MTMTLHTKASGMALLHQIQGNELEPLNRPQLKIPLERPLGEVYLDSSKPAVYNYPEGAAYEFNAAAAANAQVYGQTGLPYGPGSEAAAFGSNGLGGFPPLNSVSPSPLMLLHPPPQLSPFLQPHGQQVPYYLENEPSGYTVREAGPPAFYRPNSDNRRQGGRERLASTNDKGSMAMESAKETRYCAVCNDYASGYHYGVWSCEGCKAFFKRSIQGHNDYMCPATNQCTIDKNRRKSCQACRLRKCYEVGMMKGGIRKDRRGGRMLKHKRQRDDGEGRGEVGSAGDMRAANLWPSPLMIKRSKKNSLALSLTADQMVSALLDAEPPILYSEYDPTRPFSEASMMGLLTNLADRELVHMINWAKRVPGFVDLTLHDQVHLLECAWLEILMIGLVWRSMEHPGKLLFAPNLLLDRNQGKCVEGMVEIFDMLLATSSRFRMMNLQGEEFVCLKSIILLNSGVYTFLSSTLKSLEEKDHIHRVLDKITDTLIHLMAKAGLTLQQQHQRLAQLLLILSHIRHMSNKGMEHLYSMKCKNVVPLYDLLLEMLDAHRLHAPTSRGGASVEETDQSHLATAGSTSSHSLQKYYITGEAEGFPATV
# Sequence of Oxysterols receptor LXR-alpha (Homo sapiens) (Q13133 whole entry, looked up, the tested form may be a part): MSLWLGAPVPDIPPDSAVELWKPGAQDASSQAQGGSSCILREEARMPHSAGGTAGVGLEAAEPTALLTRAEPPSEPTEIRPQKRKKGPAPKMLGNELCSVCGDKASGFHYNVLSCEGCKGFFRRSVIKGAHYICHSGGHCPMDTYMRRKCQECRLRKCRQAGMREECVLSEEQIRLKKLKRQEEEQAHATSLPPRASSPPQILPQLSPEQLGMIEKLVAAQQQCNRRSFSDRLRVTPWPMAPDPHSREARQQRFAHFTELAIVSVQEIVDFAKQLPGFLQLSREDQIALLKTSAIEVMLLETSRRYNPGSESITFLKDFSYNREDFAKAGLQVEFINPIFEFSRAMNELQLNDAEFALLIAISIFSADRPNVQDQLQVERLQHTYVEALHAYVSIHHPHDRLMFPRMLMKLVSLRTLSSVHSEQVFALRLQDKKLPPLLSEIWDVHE
# Sequence of Nuclear receptor subfamily 4 group A member 2 (Homo sapiens) (P43354 whole entry, looked up, the tested form may be a part): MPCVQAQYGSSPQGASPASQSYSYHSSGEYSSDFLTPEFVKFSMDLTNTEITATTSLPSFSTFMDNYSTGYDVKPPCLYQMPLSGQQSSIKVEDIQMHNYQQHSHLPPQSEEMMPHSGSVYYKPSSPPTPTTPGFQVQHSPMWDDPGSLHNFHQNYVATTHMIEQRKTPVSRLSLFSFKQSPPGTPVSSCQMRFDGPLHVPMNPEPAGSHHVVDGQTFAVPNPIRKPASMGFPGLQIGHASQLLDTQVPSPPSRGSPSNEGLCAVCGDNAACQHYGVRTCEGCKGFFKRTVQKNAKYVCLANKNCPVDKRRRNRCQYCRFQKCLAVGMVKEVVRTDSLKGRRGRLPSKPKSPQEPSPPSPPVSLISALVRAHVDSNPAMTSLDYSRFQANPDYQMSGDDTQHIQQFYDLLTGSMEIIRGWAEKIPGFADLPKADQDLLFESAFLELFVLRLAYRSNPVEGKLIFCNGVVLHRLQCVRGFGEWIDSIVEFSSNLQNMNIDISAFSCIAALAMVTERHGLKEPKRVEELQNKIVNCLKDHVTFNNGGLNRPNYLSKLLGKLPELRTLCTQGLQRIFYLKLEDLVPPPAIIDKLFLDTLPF
# Sequence of Nuclear respiratory factor 1 (Homo sapiens) (Q16656 whole entry, looked up): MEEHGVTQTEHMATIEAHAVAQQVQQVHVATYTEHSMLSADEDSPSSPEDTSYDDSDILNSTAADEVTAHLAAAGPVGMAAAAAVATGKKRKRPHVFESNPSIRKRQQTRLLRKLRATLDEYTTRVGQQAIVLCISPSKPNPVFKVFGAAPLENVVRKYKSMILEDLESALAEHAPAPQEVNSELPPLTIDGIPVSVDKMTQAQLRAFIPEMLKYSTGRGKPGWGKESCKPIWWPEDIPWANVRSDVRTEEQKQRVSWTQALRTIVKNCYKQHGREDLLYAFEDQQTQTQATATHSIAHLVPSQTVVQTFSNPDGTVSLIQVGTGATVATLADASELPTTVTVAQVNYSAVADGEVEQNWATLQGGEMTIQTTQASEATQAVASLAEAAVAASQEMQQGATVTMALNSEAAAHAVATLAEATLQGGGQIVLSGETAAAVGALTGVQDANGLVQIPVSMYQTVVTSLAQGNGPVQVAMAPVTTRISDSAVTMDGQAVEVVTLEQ
# Sequence of Glucocorticoid receptor (Homo sapiens) (P04150 whole entry, looked up, the tested form may be a part): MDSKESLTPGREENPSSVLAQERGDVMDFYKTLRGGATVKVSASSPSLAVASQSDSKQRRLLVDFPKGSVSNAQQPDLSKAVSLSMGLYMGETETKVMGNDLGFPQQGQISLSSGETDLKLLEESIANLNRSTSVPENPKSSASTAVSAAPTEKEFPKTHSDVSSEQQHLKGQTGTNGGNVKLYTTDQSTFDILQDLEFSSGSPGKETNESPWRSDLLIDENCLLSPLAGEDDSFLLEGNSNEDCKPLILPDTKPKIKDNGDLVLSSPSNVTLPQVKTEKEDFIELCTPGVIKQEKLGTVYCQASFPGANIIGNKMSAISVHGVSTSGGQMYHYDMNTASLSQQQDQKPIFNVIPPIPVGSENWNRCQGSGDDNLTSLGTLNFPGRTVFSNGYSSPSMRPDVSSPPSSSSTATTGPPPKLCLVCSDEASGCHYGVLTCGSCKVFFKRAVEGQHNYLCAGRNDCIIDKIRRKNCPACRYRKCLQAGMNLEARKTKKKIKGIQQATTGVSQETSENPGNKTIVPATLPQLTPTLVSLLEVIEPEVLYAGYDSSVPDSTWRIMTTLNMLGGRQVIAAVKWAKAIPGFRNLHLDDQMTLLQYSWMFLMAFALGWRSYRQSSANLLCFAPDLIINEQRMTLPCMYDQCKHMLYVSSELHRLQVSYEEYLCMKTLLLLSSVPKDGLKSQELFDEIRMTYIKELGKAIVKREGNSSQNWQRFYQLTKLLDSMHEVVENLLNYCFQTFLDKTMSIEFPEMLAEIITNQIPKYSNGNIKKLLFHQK
# Sequence of Transcriptional activator Myb (Homo sapiens) (P10242 whole entry, looked up): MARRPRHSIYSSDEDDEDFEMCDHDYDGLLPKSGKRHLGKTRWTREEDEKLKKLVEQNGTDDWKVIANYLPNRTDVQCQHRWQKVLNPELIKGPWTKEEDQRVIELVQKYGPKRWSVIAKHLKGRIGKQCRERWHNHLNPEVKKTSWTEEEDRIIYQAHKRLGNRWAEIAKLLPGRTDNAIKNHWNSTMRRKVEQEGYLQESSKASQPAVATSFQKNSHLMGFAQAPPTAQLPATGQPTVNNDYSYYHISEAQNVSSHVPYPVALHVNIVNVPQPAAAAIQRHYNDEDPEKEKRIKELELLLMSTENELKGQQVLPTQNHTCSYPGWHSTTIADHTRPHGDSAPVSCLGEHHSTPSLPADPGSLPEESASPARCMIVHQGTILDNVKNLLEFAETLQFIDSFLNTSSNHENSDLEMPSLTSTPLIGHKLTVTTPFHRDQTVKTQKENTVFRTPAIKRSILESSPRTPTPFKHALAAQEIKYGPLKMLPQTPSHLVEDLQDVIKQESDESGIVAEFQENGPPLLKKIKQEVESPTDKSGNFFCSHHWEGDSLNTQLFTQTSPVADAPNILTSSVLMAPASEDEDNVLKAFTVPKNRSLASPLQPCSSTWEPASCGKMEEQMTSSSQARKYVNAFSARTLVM
# Sequence of X-box-binding protein 1 (Homo sapiens) (P17861 whole entry, looked up): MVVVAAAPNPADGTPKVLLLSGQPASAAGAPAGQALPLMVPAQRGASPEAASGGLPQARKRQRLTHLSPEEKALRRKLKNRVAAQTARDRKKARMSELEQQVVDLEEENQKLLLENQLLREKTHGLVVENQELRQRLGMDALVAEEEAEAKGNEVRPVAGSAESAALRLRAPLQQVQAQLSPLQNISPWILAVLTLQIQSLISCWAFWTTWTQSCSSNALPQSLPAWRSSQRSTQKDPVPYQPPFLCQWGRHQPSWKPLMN
# Sequence of Bile acid receptor (Homo sapiens) (Q96RI1 whole entry, looked up, the tested form may be a part): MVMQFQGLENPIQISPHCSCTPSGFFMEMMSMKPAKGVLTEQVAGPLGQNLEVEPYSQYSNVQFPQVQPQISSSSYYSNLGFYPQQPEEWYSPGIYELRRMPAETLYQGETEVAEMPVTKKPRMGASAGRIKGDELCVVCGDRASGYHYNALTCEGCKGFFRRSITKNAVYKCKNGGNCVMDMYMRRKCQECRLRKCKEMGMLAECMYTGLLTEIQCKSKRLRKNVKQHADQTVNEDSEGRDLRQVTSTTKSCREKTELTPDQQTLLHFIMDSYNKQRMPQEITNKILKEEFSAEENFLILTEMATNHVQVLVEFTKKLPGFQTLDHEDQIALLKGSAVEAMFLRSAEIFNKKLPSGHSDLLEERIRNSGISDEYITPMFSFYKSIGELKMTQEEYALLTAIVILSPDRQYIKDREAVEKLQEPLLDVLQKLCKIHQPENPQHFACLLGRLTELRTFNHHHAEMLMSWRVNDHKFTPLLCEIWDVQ
# Sequence of Oxysterols receptor LXR-beta (Homo sapiens) (P55055 whole entry, looked up, the tested form may be a part): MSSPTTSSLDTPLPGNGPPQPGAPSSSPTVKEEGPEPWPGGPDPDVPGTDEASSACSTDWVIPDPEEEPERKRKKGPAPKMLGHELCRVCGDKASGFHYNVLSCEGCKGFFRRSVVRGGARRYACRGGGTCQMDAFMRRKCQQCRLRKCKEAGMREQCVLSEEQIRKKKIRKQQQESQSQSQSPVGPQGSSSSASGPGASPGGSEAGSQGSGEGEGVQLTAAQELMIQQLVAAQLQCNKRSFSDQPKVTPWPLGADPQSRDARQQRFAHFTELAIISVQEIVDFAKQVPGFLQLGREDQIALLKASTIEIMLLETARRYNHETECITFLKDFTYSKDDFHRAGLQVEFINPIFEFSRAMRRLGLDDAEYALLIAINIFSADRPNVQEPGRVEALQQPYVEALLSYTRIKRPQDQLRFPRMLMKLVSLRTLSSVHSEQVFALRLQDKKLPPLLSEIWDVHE
smiles,measurement,setting,value
CO[Si](C)(OC)c1ccccc1,outcome,[1],inactive
same,outcome,[2],inactive
same,AC50,[3],7.98 µM (active)
same,outcome,[4],inactive
same,outcome,[5],inactive
same,outcome,[6],inactive
same,outcome,[7],inactive
same,outcome,[8],inactive
same,outcome,[9],inactive
same,outcome,[10],inactive
same,outcome,[11],inactive
BrC1CCC(Br)C(Br)CCC(Br)C(Br)CCC1Br (centres undefined),outcome,[1],inactive
same,outcome,[2],inactive
same,AC50,[3],2.52 µM (active)
same,outcome,[4],inactive
same,outcome,[12],inactive
same,AC50,[5],45.5 µM (active)
same,outcome,[6],inactive
same,outcome,[7],inactive
same,outcome,[13],inactive
same,outcome,[14],inactive
same,outcome,[8],inactive
same,outcome,[9],inactive
same,outcome,[10],inactive
same,AC50,[11],110 µM (active)
CC1COc2ccccc2N1C(=O)C(Cl)Cl (centres undefined),outcome,[1],inactive
same,outcome,[2],inactive
same,AC50,[3],17.7 µM (active)
same,outcome,[4],inactive
same,outcome,[5],inactive
same,outcome,[6],inactive
same,outcome,[7],inactive
same,outcome,[14],inactive
same,outcome,[15],inactive
same,outcome,[10],inactive
same,outcome,[11],inactive
COC(=O)C1=C(C)NC(C)=C(C(=O)OCCN(C)Cc2ccccc2)C1c1cccc([N+](=O)[O-])c1 (centres undefined),outcome,[1],inactive
same,AC50,[2],131 µM (active)
same,AC50,[3],0.227 µM (active)
same,outcome,[4],inactive
same,outcome,[5],inactive
same,outcome,[6],inactive
same,AC50,[13],0.637 µM (active)
same,outcome,[15],inactive
same,AC50,[9],27.2 µM (active)
same,outcome,[10],inactive
same,AC50,[11],6.96 µM (active)
C[C@H]1C[C@H]2[C@@H]3CCC4=CC(=O)C=C[C@]4(C)[C@@]3(F)[C@@H](O)C[C@]2(C)[C@@]1(O)C(=O)COP(=O)(O)O,outcome,[1],inactive
same,outcome,[2],inactive
same,outcome,[3],inactive
same,outcome,[4],inactive
same,outcome,[5],inactive
same,outcome,[6],inactive
same,outcome,[14],inactive
same,outcome,[16],inactive
same,outcome,[17],inactive
same,outcome,[15],inactive
same,outcome,[10],inactive
same,outcome,[11],inactive
